The values that follow come from PubChem BioAssay (NCI).

This is part of a sample that, as a whole, favours compounds with a hit. Of some 79,000 tested, about 15% had one in any assay. Unmarked numbers belong to inactive results. The source made the active and inactive calls. Cut-off read from the data, not from the text of the source: active = growth inhibition above about 70%; inactive = the rest.

A short description of assay [1]: NCI Yeast Anticancer Drug Screen. Data for the rad50 strain (AID 155).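 Note: 0% = growth of vehicle-only cultures of the same strain.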 Particulars: S. cerevisiae rad50 strain growth inhibition, hits give high values. In outline: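 Growth of the mutant yeast was measured after compound exposure and referenced to vehicle-treated cultures.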
Assay [2] is described as follows: NCI Yeast Anticancer Drug Screen. Data for the mec2-1 strain (AID 157). The settings on record: S. cerevisiae mec2-1 strain, hits give high values. In outline: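 Each compound was tested on mec2-1 yeast, a strain altered in DNA damage repair or cell cycle control. Growth inhibition is reported relative to vehicle.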
The nature of assay [3]: NCI Yeast Anticancer Drug Screen. Data for the sgs1 mgt1 strain (AID 161).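 Note: 0% = growth of cultures given vehicle only.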 The settings on record: S. cerevisiae sgs1 mgt1 strain, hits give high values. In outline: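 Inhibition of yeast growth, normalised to vehicle-treated controls, is reported for a strain bearing genetic alterations in DNA damage repair.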
The nature of assay [4]: NCI Yeast Anticancer Drug Screen. Data for the cln2 rad14 strain (AID 165).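 Note: 0% = growth equal to vehicle treated cultures.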 The settings on record: S. cerevisiae cln2 rad14 strain, hits give high values. The essentials:
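Test compounds were added to cln2 rad14 yeast cultures; inhibition of growth was then determined by comparison with vehicle treatment.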

Assay [5] in a line: NCI Yeast Anticancer Drug Screen. Data for the bub3 strain (AID 167). The settings on record: S. cerevisiae bub3 mutant strain, hits give high values. In outline: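 Whole-cell yeast assay. The mutant strain was incubated with compounds, and growth inhibition was determined by comparison with vehicle-treated cells.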
A short description of assay [6]: NCI Yeast Anticancer Drug Screen. Data for the mlh1 rad18 strain (AID 175). Particulars: S. cerevisiae mlh1 rad18 strain growth inhibition, hits give high values. In outline:
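Inhibition values reflect reduced growth of mutant yeast versus vehicle-treated controls following compound exposure; the mutations affect DNA damage repair.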

The mark [7] stands for this setting: at 5.0 µM (retest, dose inferred, filed as 0.5).
The mark [8] stands for this setting: at 50.0 µM (retest, dose inferred, filed as 5.0).

Consider `Cc1ccc(C)c(N2C(=O)C(=O)C(c3nc4ccccc4o3)/C(=N\NC(=O)c3ccccc3O)C2=O)c1` (configuration not stated), for which the growth inhibition is 6% in assay [1] (setting [7]); 21% in assay [1] (setting [8]); 62.3% in assay [1] (at 50.0 µM); 1% in assay [2] (setting [7]); 29% in assay [2] (setting [8]); 55.2% in assay [2] (at 50.0 µM). Further, the growth inhibition in assay [3] (setting [7]) was 7%; in assay [3] (setting [8]), 21%; in assay [3] (at 50.0 µM), 63%; in assay [4] (setting [7]), 8%; in assay [4] (setting [8]), 33%; in assay [4] (at 50.0 µM), 53.6%. Besides, the growth inhibition in assay [5] (setting [7]) is 6%; in assay [5] (setting [8]), 29%; in assay [5] (at 50.0 µM), 27.4%; in assay [6] (setting [7]), 5%; in assay [6] (setting [8]) it was 7%; in assay [6] (at 50.0 µM) it was 71.9% (active).
Regarding `CN(C)CCC(/C=C/c1ccccc1)=N\Nc1ccc(Cl)c(Cl)c1`, the growth inhibition is 98% (active) in assay [1] (setting [7]); 96% (active) in assay [1] (setting [8]); 99.7% (active) in assay [1] (at 50.0 µM); 99% (active) in assay [2] (setting [7]); 98% (active) in assay [2] (setting [8]); 99.6% (active) in assay [2] (at 50.0 µM). In addition, the growth inhibition was 99% (active) in assay [3] (setting [7]); 98% (active) in assay [3] (setting [8]); 99.5% (active) in assay [3] (at 50.0 µM); 75% (active) in assay [4] (setting [7]); 95% (active) in assay [4] (setting [8]); 98% (active) in assay [4] (at 50.0 µM). Besides, the growth inhibition in assay [5] (setting [7]) was 95% (active); in assay [5] (setting [8]), 97% (active); in assay [5] (at 50.0 µM), 99.3% (active); in assay [6] (setting [7]) it was 98% (active); in assay [6] (setting [8]), 97% (active); in assay [6] (at 50.0 µM), 99.5% (active).
On to `O=[N+]([O-])c1ccc(N=Nc2ccc(O)cc2O)cc1`, for which the growth inhibition in assay [1] (setting [7]) is 48%; in assay [1] (setting [8]) it was 97% (active); in assay [1] (at 50.0 µM) it was 98.5% (active); in assay [2] (setting [7]), 24%; in assay [2] (setting [8]), 98% (active); in assay [2] (at 50.0 µM), 98.9% (active). The growth inhibition was 36% in assay [3] (setting [7]); 98% (active) in assay [3] (setting [8]); 98.3% (active) in assay [3] (at 50.0 µM); -1% in assay [4] (setting [7]); 97% (active) in assay [4] (setting [8]); 90.4% (active) in assay [4] (at 50.0 µM). In addition, the growth inhibition is 45% in assay [5] (setting [7]); 97% (active) in assay [5] (setting [8]); 98.9% (active) in assay [5] (at 50.0 µM); 28% in assay [6] (setting [7]); 97% (active) in assay [6] (setting [8]); 97.7% (active) in assay [6] (at 50.0 µM).
Consider `C=C1C[C@@]2(OC)OCC[C@H]3C(C)=CCC(C1=O)[C@]32C(=O)OC` (some centres not stated), for which the growth inhibition in assay [1] (setting [7]) is 12%; in assay [1] (setting [8]), 96% (active); in assay [1] (at 50.0 µM) it was 98.5% (active); in assay [2] (setting [7]) it was 15%; in assay [2] (setting [8]), 98% (active); in assay [2] (at 50.0 µM) it was 92.7% (active). For the same compound, the growth inhibition in assay [3] (setting [7]) is 15%; in assay [3] (setting [8]) it was 98% (active); in assay [3] (at 50.0 µM), 99.1% (active); in assay [4] (setting [7]), 6%; in assay [4] (setting [8]), 93% (active); in assay [4] (at 50.0 µM) it was 96.8% (active). Also, the growth inhibition in assay [5] (setting [7]) was -5%; in assay [5] (setting [8]) it was 98% (active); in assay [5] (at 50.0 µM), 98.7% (active); in assay [6] (setting [7]), 4%; in assay [6] (setting [8]) it was 97% (active); in assay [6] (at 50.0 µM), 99% (active).
In the case of `NC(CCC(=O)NC(CS(=O)(=O)O)C(=O)O)C(=O)O` (configuration not stated), the growth inhibition in assay [1] (setting [7]) is 1%; in assay [1] (setting [8]), 6%; in assay [1] (at 50.0 µM) it was 13.2%; in assay [2] (setting [7]), 3%; in assay [2] (setting [8]), 2%; in assay [2] (at 50.0 µM), 12.8%. Also, the growth inhibition in assay [3] (setting [7]) is 3%; in assay [3] (setting [8]), 5%; in assay [3] (at 50.0 µM) it was 79.7% (active); in assay [4] (setting [7]) it was 3%; in assay [4] (setting [8]), 4%; in assay [4] (at 50.0 µM), 93.5% (active). The growth inhibition in assay [5] (setting [7]) is -3%; in assay [5] (setting [8]), -6%; in assay [5] (at 50.0 µM), 13.4%; in assay [6] (setting [7]) it was -3%; in assay [6] (setting [8]), -2%; in assay [6] (at 50.0 µM), 85.9% (active).
As for `CC1CCN(CCC(=O)c2cccc(O)c2)CC1`, the growth inhibition is 4% in assay [1] (setting [7]); 57% in assay [1] (setting [8]); 48.5% in assay [1] (at 50.0 µM); -5% in assay [2] (setting [7]); 44% in assay [2] (setting [8]); 36.3% in assay [2] (at 50.0 µM). The growth inhibition in assay [3] (setting [7]) is 2%; in assay [3] (setting [8]), 48%; in assay [3] (at 50.0 µM) it was 29.8%; in assay [4] (setting [7]), -2%; in assay [4] (setting [8]), 26%; in assay [4] (at 50.0 µM), 21.1%. Further, the growth inhibition in assay [5] (setting [7]) was -16%; in assay [5] (setting [8]), 39%; in assay [5] (at 50.0 µM), 15.5%; in assay [6] (setting [7]), 10%; in assay [6] (setting [8]), 77% (active); in assay [6] (at 50.0 µM), 65.8%.
`C[C@]12CCC(=O)C=C1CC[C@@H]1[C@@H]2[C@@H](O)C[C@@]2(C)[C@H]1CC[C@]2(O)C(=O)COC(=O)C1CCCC1`: the growth inhibition is -7% in assay [1] (setting [7]); -10% in assay [1] (setting [8]); 76.8% (active) in assay [1] (at 50.0 µM); 1% in assay [2] (setting [7]); -1% in assay [2] (setting [8]); 19.8% in assay [2] (at 50.0 µM). Further, the growth inhibition was -2% in assay [3] (setting [7]); -9% in assay [3] (setting [8]); 87.7% (active) in assay [3] (at 50.0 µM); -18% in assay [4] (setting [7]); -93% in assay [4] (setting [8]); 35.9% in assay [4] (at 50.0 µM). Also, the growth inhibition was 8% in assay [5] (setting [7]); 11% in assay [5] (setting [8]); 82.8% (active) in assay [5] (at 50.0 µM); -7% in assay [6] (setting [7]); -16% in assay [6] (setting [8]); 72.2% (active) in assay [6] (at 50.0 µM).
With `O.O.O=C(O)C(O)C(O)C(OC1OC(CO)C(O)C(O)C1O)C(O)CO.O=C(O)C(O)C(O)C(OC1OC(CO)C(O)C(O)C1O)C(O)CO.[NH-]C1CCCCC1[NH-].[Pt+2]` (configuration not stated), the growth inhibition in assay [1] (setting [7]) is -6%; in assay [1] (setting [8]), 39%; in assay [1] (at 50.0 µM), 95.1% (active); in assay [2] (setting [7]), -6%; in assay [2] (setting [8]) it was 21%; in assay [2] (at 50.0 µM), 99.6% (active). Further, the growth inhibition in assay [3] (setting [7]) was 0%; in assay [3] (setting [8]), 50%; in assay [3] (at 50.0 µM), 99.7% (active); in assay [4] (setting [7]) it was 2%; in assay [4] (setting [8]), 12%; in assay [4] (at 50.0 µM), 73.2% (active). For the same compound, the growth inhibition was -2% in assay [5] (setting [7]); -2% in assay [5] (setting [8]); 99.4% (active) in assay [5] (at 50.0 µM); -6% in assay [6] (setting [7]); 32% in assay [6] (setting [8]); 99.2% (active) in assay [6] (at 50.0 µM).
`COc1cccc(C2c3cc4c(cc3OC(NNS(=O)(=O)c3ccc(C)cc3)C2C)OCO4)c1O` (configuration not stated): the growth inhibition in assay [1] (setting [7]) was -7%; in assay [1] (setting [8]), 94% (active); in assay [1] (at 50.0 µM), 75.4% (active); in assay [2] (setting [7]), -10%; in assay [2] (setting [8]) it was 81% (active); in assay [2] (at 50.0 µM) it was 85.6% (active). Besides, the growth inhibition in assay [3] (setting [7]) is -4%; in assay [3] (setting [8]) it was 95% (active); in assay [3] (at 50.0 µM), 92.2% (active); in assay [4] (setting [7]), 9%; in assay [4] (setting [8]), 88% (active); in assay [4] (at 50.0 µM), 87.2% (active). For the same compound, the growth inhibition was -20% in assay [5] (setting [7]); 92% (active) in assay [5] (setting [8]); 54% in assay [5] (at 50.0 µM); 6% in assay [6] (setting [7]); 94% (active) in assay [6] (setting [8]); 85.5% (active) in assay [6] (at 50.0 µM).
